ID4 binder = binds human ID4 protein on microarray. P47928. small molecule microarray, Flag-ID4 binding, fluorescence F/B. calls only. actives 1.2% (n = 31,000). AID 624137; call rule not given here;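 note: a binder raises fluorescence above local background on the spot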
p53 PUMA act = mutant p53 pathway reactivation. SW480 PUMA-promoter luciferase. activation, % at 9.98 µM. actives 1.5% (n = 28,000). AID 624151; in the data active = activation above about 52%
STK33 kin inh = blocks human STK33 kinase activity; inhibition, % at 12.5 µM; actives 0.44% (n = 27,000); ADP-Glo luminescence, MBP substrate; Q9BYT3; AID 2322; in the data active = inhibition above about 20%
Target sequence (Q9BYT3 whole entry, looked up): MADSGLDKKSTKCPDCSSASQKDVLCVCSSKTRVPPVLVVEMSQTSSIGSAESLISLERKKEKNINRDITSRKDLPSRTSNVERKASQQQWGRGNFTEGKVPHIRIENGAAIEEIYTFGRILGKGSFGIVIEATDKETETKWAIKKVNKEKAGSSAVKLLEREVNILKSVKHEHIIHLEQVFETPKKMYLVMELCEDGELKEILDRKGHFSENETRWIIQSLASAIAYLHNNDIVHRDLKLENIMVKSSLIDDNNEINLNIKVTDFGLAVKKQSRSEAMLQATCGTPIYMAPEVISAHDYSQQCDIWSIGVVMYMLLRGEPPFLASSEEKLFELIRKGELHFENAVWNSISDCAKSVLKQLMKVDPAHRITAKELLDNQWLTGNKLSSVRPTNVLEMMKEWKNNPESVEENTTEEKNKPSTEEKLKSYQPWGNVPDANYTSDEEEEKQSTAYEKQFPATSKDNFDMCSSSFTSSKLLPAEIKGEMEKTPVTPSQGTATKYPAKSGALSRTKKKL
Large screens that a line does not name were inactive. Hits are enriched below; roughly 2% of the tested compounds scored in any of these assays.

CC(C)(C)NS(=O)(=O)c1ccc(NC(=O)CSc2nc3ccccc3s2)cc1	none
COc1ccc(NC(=O)c2ccc(OC(C)C(=O)O)cc2)cc1Cl (stereo not drawn)	ID4 binder active
Fc1ccc(N(Cc2nc3ccccc3[nH]2)Cc2nc3ccccc3[nH]2)cc1	none
CC(=O)N/C(=C/c1ccc(Cl)c(Cl)c1)C(=O)O	none (no result: ID4 binder, p53 PUMA act)
CCOc1ccc(NC(=O)C(C)Sc2nc3ccccc3s2)cc1 (stereo not drawn)	none
NS(=O)(=O)c1ccc(NC(=O)CN2CCN(Cc3ccccc3)CC2)cc1	ID4 binder active
Cc1ccc(-c2nc3ccccc3s2)cc1NC(=O)COc1ccccc1	p53 PUMA act 54.4
C[C@@H]1CN([C@H](C)CO)C(=O)c2cc(NS(=O)(=O)c3ccccc3)ccc2O[C@@H](C)CCCCO[C@@H]1CN(C)C(=O)c1ccncc1	ID4 binder active (no result: STK33 kin inh)
C[C@H]1CCCCO[C@@H](CN(C)C(=O)c2ccncc2)[C@@H](C)CN([C@@H](C)CO)C(=O)c2cc(NS(=O)(=O)c3ccccc3)ccc2O1	ID4 binder active (no result: STK33 kin inh)
CC1(C)C(=O)N=C2c3ccccc3C(=O)C(=O)C21 (stereo not drawn)	none (no result: ID4 binder, STK33 kin inh)
C=C1C(=O)O[C@@H]2/C=C(\C)[C@H](OC(C)=O)C/C=C(/C)C[C@@H](OC(=O)/C(=C/CO)CO)C12 (stereo partly drawn)	none (no result: ID4 binder, p53 PUMA act)
O=C(CSc1nnc(Nc2ccccc2)n1-c1ccccc1)Nc1ccccc1Cl	none
CN(C)CCCCCCNC(=O)[C@H]1C[C@H]2C(=O)N3CCC[C@H]3C(=O)N2[C@H]1c1cccc(OCCO)c1	ID4 binder active (no result: p53 PUMA act)
Cc1ccc(-c2cc(C(=O)Nc3sc(C)c(-c4ccccc4)c3C(N)=O)c3ccccc3n2)o1	p53 PUMA act 104.9
COC(=O)CSc1nc2ccccc2[nH]1	none (no result: ID4 binder, p53 PUMA act)
O=C1c2ccccc2C(=O)N1C[C@@H]1CCCN(Cc2ccc(OCCO)cc2)C1	ID4 binder active (no result: p53 PUMA act, STK33 kin inh)
CC1CCc2c(sc(NC(=O)COc3cccc4ccccc34)c2C#N)C1 (stereo not drawn)	none
CN(C)C1=NC(C(F)(F)F)(C(F)(F)F)N=C(c2ccccc2)O1	none (no result: STK33 kin inh)
Cc1cc(I)cnc1NC(=S)NC(=O)c1ccco1	p53 PUMA act 76
O=S(=O)(Nc1ncccn1)c1ccc(NC(=S)Nc2ccc3c(c2)CCC3)cc1	none
O=C1c2ccccc2S(=O)(=O)N1CCCCN1CCN(c2ncccn2)CC1	ID4 binder active (no result: STK33 kin inh)
O=C(Nc1ccccc1C(=O)OCc1ccc([N+](=O)[O-])cc1)c1ccco1	none
N#Cc1cc2c(nc1SCC(=O)Nc1cc(C(F)(F)F)ccc1Cl)CCCCC2	none
COC(=O)c1cc(OC)c(OC)cc1NC(=O)COc1ccc(Cl)cc1Cl	none
COC(=O)c1cccc(-n2c(CCC(=O)O)ccc2-c2ccc(C)cc2)c1	none
CCn1nccc1C(=O)Nc1nc2ccccc2n1CCN1CCCCC1	none
CCOc1ccc(NC(=O)C2CC=CCC2C(=O)O)cc1 (stereo not drawn)	none
CCSc1n[nH]c(-c2c(Cl)c(CC)nn2C)n1	none (no result: STK33 kin inh)
CC(C)Cc1ccc(/C=C/C(=O)N2CCN(C/C=C/c3ccccc3)CC2)cc1	none (no result: ID4 binder, p53 PUMA act)
Cc1cc(OCC(=O)Nc2ccccc2CO)cc(C)c1Br	none
CCOc1ccc(NC(=O)CSc2nc3sc(C)c(C)c3c(=O)n2-c2ccc(C)cc2)cc1	none
COc1cc(S(=O)(=O)n2nnc3ccccc32)c(OC)cc1Cl	ID4 binder active
COc1cc(O)c(CC=C(C)C)cc1C(=O)/C=C/c1ccc(O)c(CC=C(C)C)c1	none (no result: ID4 binder)
O=C(NCc1ccc(F)cc1)[C@@H]1C[C@@H]2C(=O)N3CCC[C@H]3C(=O)N2[C@@H]1c1cccc(OCCO)c1	none (no result: p53 PUMA act)
O=C(NCc1ccc(F)cc1)[C@H]1C[C@H]2C(=O)N3CCC[C@H]3C(=O)N2[C@H]1c1cccc(OCCO)c1	ID4 binder active (no result: p53 PUMA act)
O=C1O[C@H](c2ccccc2)[C@H](c2ccccc2)N2[C@H]1[C@@H](C(=O)N1CCN(c3ncccn3)CC1)[C@]1(C(=O)Nc3ccc(C#CC4=CCCCC4)cc31)[C@H]2c1ccccc1OCCO	none (no result: p53 PUMA act)
C[C@@H]1CCCCO[C@H](CN(C)C(=O)C2CCCCC2)[C@@H](C)CN([C@@H](C)CO)C(=O)c2cc(NC(=O)c3ccncc3)ccc2O1	ID4 binder active (no result: STK33 kin inh)
CC(C)Cc1ccc(C(C)c2nc(-c3cccs3)no2)cc1 (stereo not drawn)	none (no result: STK33 kin inh)
COc1ccc(-c2nnc(SCC(=O)Nc3c(F)cc(F)cc3Br)n2C)cc1	none
CNC[C@@H]1OCCCC[C@@H](C)Oc2ccc(NS(=O)(=O)c3cccs3)cc2C(=O)N([C@@H](C)CO)C[C@H]1C	ID4 binder active (no result: STK33 kin inh)
O=c1[nH]c2ccccc2c2ccccc12	STK33 kin inh 31.5
O=C(Nc1ccc(Br)cc1)c1ccc(NS(=O)(=O)c2cccc3cccnc23)cc1	none
CC(C)(C)c1ccc(S(=O)(=O)CC(O)CSc2nc3c(cc2C#N)CCCC3)cc1 (stereo not drawn)	none
Clc1ccc2ncnc(NCc3ccc4c(c3)OCO4)c2c1	none (no result: ID4 binder)
O=S(=O)(c1ccc(Cl)c(Cl)c1)N1CCN(Cc2ccc(OCCO)cc2)CC1	none (no result: ID4 binder, p53 PUMA act)
Cc1ccc(S(=O)(=O)c2nc(-c3ccccc3F)oc2NCC2CCCO2)cc1 (stereo not drawn)	none
COc1ccccc1NC(=O)COc1ccc(Cl)cc1CO	p53 PUMA act 62.9
COc1ccc([N+](=O)[O-])cc1NC(=O)COc1ccc(C(C)(C)C)cc1	p53 PUMA act inconclusive
COc1cc2ncnc(Nc3cccc(O)c3)c2cc1OC	STK33 kin inh 43 (no result: ID4 binder)
Cc1c(Cl)cccc1NC(=O)Nc1cccc(Cn2cccn2)c1	none
O=C(COc1ccc(Cl)cc1Br)Nc1ccccc1C(=O)NC1CCCCC1	none
CNC[C@@H]1Oc2cc(C#Cc3cccnc3)ccc2S(=O)(=O)N([C@@H](C)CO)C[C@H]1C	ID4 binder active (no result: STK33 kin inh)
Cc1cccc(NC(=O)c2cc(NC(=O)C3CCCCC3C(=O)O)ccc2N2CCCCC2)c1 (stereo not drawn)	none
CCc1ccccc1NC(=O)CSc1nnc(C)s1	none
CCOc1ccc(NC(=O)c2c(NC(=O)CN(C)C)sc3c2CCC3)cc1	none
C[C@H](CO)N1C[C@H](C)[C@H](CN(C)C(=O)Nc2ccccc2F)Oc2ncc(-c3ccc(F)cc3)cc2C1=O	none (no result: STK33 kin inh)
O=C(O)CCCCCCC(=O)Nc1ccc(C2OC(CSCCO)CC(c3ccccc3)O2)cc1 (stereo not drawn)	ID4 binder active (no result: p53 PUMA act, STK33 kin inh)
CC(=O)c1cccc(NC(=O)C(C)NS(=O)(=O)c2ccc(Cl)cc2)c1 (stereo not drawn)	none
COc1ccc(N(C(=O)c2ccccc2)S(=O)(=O)c2cc(OC)ccc2OC)cc1	none
CCCc1c(C(=O)O)c(O)cc2c1C(=O)c1c(O)cccc1C2=O	none
O=C(CCc1nc(-c2ccccc2Cl)no1)Nc1cccc([N+](=O)[O-])c1	none
O=C1O[C@H](c2ccccc2)[C@H](c2ccccc2)N2[C@H]1[C@@H](C(=O)N1CCCCCCC1)[C@]1(C(=O)Nc3ccc(C#CC4=CCCCC4)cc31)[C@H]2c1ccccc1OCCO	STK33 kin inh 22 (no result: p53 PUMA act)
C[C@@H]1CN([C@@H](C)CO)C(=O)CCCn2cc(nn2)CO[C@H]1CN(C)C(=O)c1ccc(N2CCN(C)CC2)cc1	ID4 binder active
Clc1ccc(COc2ccccc2CNc2ncn[nH]2)c(Cl)c1	none
CCC(C)CC(C)/C=C\C1OC2=C(C(=O)OC2(C)O)C(O)C1O (stereo not drawn)	none (no result: ID4 binder, p53 PUMA act)

Bioassay records from PubChem BioAssay.
